# MgrA-DNA mod: modulators of Staphylococcus aureus MgrA DNA binding; 84,000 compounds, 0.13% hits; inhibition, % (concentration not given with the values); fluorescence polarization; in the data active = inhibition above about 30%, passing the limit was not always enough;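 also: 0% = protein plus DNA without compound and 100% = DNA alone without protein; higher means less MgrA bound to DNA so lower polarization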
# The depositor's hits bear a star. This is one part of a sample in which hits are shown more often than they occur.
SMILES,MgrA-DNA mod
CCSc1nc2sc3c(c2c(=O)n1CCc1ccccc1)CCC3,2
CC(=O)Nc1sccc1C(=O)O,-2
CCc1ccc(-n2c(=O)c3c4c(sc3n(CC(=O)N(C)C3CCCCC3)c2=O)CCC4)cc1,-3
O=C(c1ccc2c(c1)C(=O)N(Cc1ccco1)C2=O)N1CCOCC1,-2
O=S(=O)(c1ccccc1)c1ccc(N2CCCCC2)cc1,2
Cc1ccccc1-c1nc(NC(=O)CSc2ncnc3sc4c(c23)CCC(C)C4)ns1 (centres undefined),0
C=Cc1c(C)/c2[n-]/c1=C\c1[n-]c(c(CC)c1C)/C=c1\[n-]c3c(c1C)C(=O)C(C(=O)[O-])C=3c1[n-]c(c(C)c1CCC(=O)[O-])\C=2.[Cu].[Na+].[Na+] (centres undefined),88*
Cc1ccc(C)n1-c1sccc1C(=O)O,89*
CC(C)(C)NC1=C(C#N)C(=O)NC(c2ccccc2O)S1 (centres undefined),0
NNC(=O)CCc1ccccc1,-2
N#CCN(CC#N)C(=O)c1cc(Cl)ccc1Cl,3
FC(F)(F)c1cc(-c2ccco2)nc(-n2cccn2)n1,4
COc1cc(Br)cc2cc(C(=O)N3CCN(c4cc(C)ccc4C)CC3)c(=O)oc12,-2
COc1ccc(OC)c2c1CC(C)(C)NC2=O,-1
O=S(=O)(c1ccc2nsnc2c1)N1CCCCC1c1cccnc1 (centres undefined),-2
COc1cc(-c2nc3ccccc3c(=O)n2NC(=O)c2c(F)cccc2F)cc(OC)c1OC,0
Cc1ccc(C)n1-c1ccc(C(=O)O)cc1,100*
O=C(/C=C/Nc1ccccc1C(F)(F)F)c1ccco1,93*
Cc1ccnc(NC(=O)c2ccc3c(c2)C(=O)N(Cc2ccco2)C3=O)c1,30*
COc1ccc(-c2cn(-c3ccc(C)cc3C)c(=S)[nH]2)cc1OC,2
O=C1Nc2cc(C(=O)NC3CC3)ccc2S/C1=C\c1ccccc1,1
O=C1C=C(C(F)(F)F)c2ccc(NC3CCCCC3)c3cccc1c23,56*
Cc1ccc(NC(=S)C(C#N)C(=O)N2CCOCC2)c(C)c1 (centres undefined),0
O=C(Nc1ccc(N2CCCCC2)cc1)c1ccncc1,2
O=C(Nc1ncccn1)c1ccc(Cl)cc1,-1
SMILES,MgrA-DNA mod
COC(=O)c1cc2ccc3c(c2oc1=O)CN(Cc1ccccc1)CO3,3
O=C(O)c1cccc(-c2ccc(/C=c3/sc4nc5ccccc5n4c3=O)o2)c1,44*
O=C(O)c1ccc(N2CCCC2)cc1,-6
O=S(=O)(Nc1nc2ccc(S(=O)(=O)N3CCCCC3)cc2s1)c1ccccc1,1
Cc1[nH]nc(N)c1Br,-2
c1cc(CNc2ccc(N3CCCC3)cc2)ccn1,97*
Cc1ccc(/C=C2\SC(=O)NC2=S)o1,81*
CCC(=O)Nc1ccc(C(=O)CSc2ncc(C#N)c(N)n2)cc1OC,3
CC(C)(C)C(=O)C(Oc1ccc(Cl)cc1)n1cnnc1 (centres undefined),-1
COc1cccc(/C=C2\C(=O)NC(=O)N(c3cccc(OC)c3)C2=O)c1,-6
O=C(CSc1nc2c(c(C(F)(F)F)n1)CCc1ccccc1-2)N1CCCCC1,1
CC(C(=O)O)N1C(=O)/C(=C/c2ccco2)SC1=S (centres undefined),38
COc1ccc2nc(SC)nc(C)c2c1,1
COc1ccc(-n2c(=O)c3c4c(sc3n3c(C)nnc23)COC(C(C)C)C4)cc1 (centres undefined),5
CCCCC(CC)Cn1c(=S)[nH]c2c(sc3ccccc32)c1=O (centres undefined),3
O=C(CSc1nnc(-c2ccoc2)c(-c2ccoc2)n1)c1ccc(N2CCCC2=O)cc1,42
CN1C(=O)/C(=C\C(=O)c2cccs2)c2ccccc21,-3
O=C(O)c1cc2c3c(c1)C1C=CCC1C(c1ccc(F)cc1)N3CC1CC=CC21 (centres undefined),46
CSc1scc2c1-c1nn(C(=O)c3cccc(C(F)(F)F)c3)cc1CC2,4
CC(C)N(C(=S)Nc1ccc(Oc2ccccc2)cc1)C(C)c1ccccn1 (centres undefined),-1
Cn1c(CN2CCOCC2)nc2cc(NS(=O)(=O)c3ccc(F)cc3)ccc21,0
COc1ccc(CN(C)C(=O)CSc2ccccc2)cc1,-1
O=C1OC(c2ccccc2)OC(=O)C1=Cc1cccc(OCc2ccccc2)c1 (centres undefined),56*
CCOc1ccc2nc(S/C=C/C(=O)c3ccc(Cl)cc3)sc2c1,-1
CCN(CC)Cc1cc(C2N(C(C)=O)c3cccc4cccc(c34)N2C(C)=O)ccc1O,-1
SMILES,MgrA-DNA mod
Cc1cc(C)n(-c2ccc(C(=O)O)cc2)n1,-1
N#Cc1c(-c2ccco2)cc(-c2cccs2)[nH]c1=O,55*
Cc1ccc2c(c1)-c1c(cnn1CC(=O)NCCCN1C(C)CCCC1C)CO2 (centres undefined),8
O=C(Nc1ccc2nc3c(=O)[nH]c(=O)[nH]c3nc2c1)C(F)(F)F,57*
COC(OC)c1ccc(C#N)c(SCC(=O)c2ccccc2)n1,0
CN1C(=O)CN(C2CCCCC2)C(=O)c2ccccc21,2
COC(=O)C(NC(=O)Nc1ccccc1)C(C)C (centres undefined),-1
CCNC(=O)c1sc2ccccc2c1Cl,5
OC1CCN(Cc2ccccc2)CC1,5
Cc1ccc(N2C(=O)NC(=O)/C(=C/c3ccc(Br)o3)C2=O)cc1Cl,49*
CCc1cc2c(cc1C(=O)CCN1CCCC1)C(C)(C)CCC2(C)C,12
COc1cccc(=O)c2c(C)oc(C)c12,43*
Cc1cc(C)nc(NCCCC(=O)O)n1,10
O=c1c2ccccc2c2ccccc2c(=O)n1Cc1cccnc1,3
Cc1ccc(S(=O)(=O)N=C2C=CC(=O)C=C2)cc1,48*
CCOC(=O)c1ccc2c(c1)C1C=CCC1C(c1ccccc1F)N2 (centres undefined),-1
COc1ccc(-c2cc(-c3ccccc3)nc(SCC(N)=O)c2C#N)cc1,0
CN1C(=O)/C(=C\c2ccc(-c3ccccc3C(=O)O)o2)C(=O)N(c2ccccc2)C1=S,62*
CCN(CC)CCCC(C)Nc1c2ccc(Cl)cc2nc2ccc(OC)cc12 (centres undefined),60*
CC(C)(C)c1ccc(OCCOc2ccc(C=C3C(=O)NC(=O)NC3=O)cc2)cc1,14
O=C1c2cccc3cc([N+](=O)[O-])cc(c23)C(=O)N1Cc1ccncc1,-1
CN1CCCc2cc(/C=C3\CCC(C4CCCC4)C3=O)ccc21 (centres undefined),-1
O=C1/C(=C/c2ccco2)SC(=S)N1CCc1ccccc1,5
O=C1c2ccccc2C(=O)c2c(NC3CCCCC3)ccc(Nc3ccc(Oc4ccccc4)cc3)c21,-3
O=C1COc2ccc(C(=O)CSc3nnc(-c4ccoc4)c(-c4ccoc4)n3)cc2N1,44
SMILES,MgrA-DNA mod
O=C(c1cc2sccc2n1Cc1ccc(F)cc1)N1CCc2ccccc2C1,-1
O=C(O)c1ccccc1C(F)(F)F,-2
CSc1sc(C(C)=O)c2c1C(=O)CC(C)(C)C2,3
CCOC(=O)/C(C#N)=C1\NC(CO)C(c2ccccc2)O1 (centres undefined),-2
CCc1cc(C(=O)O)c(SSc2sc(CC)cc2C(=O)O)s1,27
O=c1cc(O)c2sc3nc(-c4ccccc4)ccc3c2[nH]1,3
COc1cc2ncnc(Nc3ccc(F)c(F)c3)c2cc1OC,4
COc1ccc(C2=C/C(=C/c3ccccc3)C(=O)O2)cc1,0
CCOC(=O)Cc1cc(C)[nH]c1C(=O)OCC,-1
Cc1ccc(N2C(=O)C3C4C=CC(CNC(=O)OCc5ccccc5)(O4)C3C2=O)cc1 (centres undefined),1
